Screening results (PubChem)
Mtb FBA inh: inhibits M. tuberculosis FBA enzyme; P9WQA3; purified M. tuberculosis FBA, fluorescence read-out; inhibition, % at 1 µM; 360,000 compounds, 2.3% hits; AID 588726;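 further: 0% = vehicle and 100% = reference inhibitor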
Rv3671c protease: inhibitors of M. tuberculosis serine protease Rv3671c | inhibition, % at 5.96 µM | AID 2606 | P9WHR9 | 320,000 compounds, 0.048% hits; in the data active means inhibition above about 38%;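 further: extracellular domain of Rv3671c used as enzyme; 0% = enzyme with DMSO and 100% = no enzyme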
UGM FP inh: inhibitors of M. tuberculosis UDP-galactopyranose mutase | P9WIQ1 | purified UGM, fluorescence polarization probe displacement | inhibition, % at 10 µM | 320,000 compounds, 0.06% hits; in the data active means inhibition above about 10%, passing the limit was not always enough
Target sequence (P9WIQ1 whole entry, looked up): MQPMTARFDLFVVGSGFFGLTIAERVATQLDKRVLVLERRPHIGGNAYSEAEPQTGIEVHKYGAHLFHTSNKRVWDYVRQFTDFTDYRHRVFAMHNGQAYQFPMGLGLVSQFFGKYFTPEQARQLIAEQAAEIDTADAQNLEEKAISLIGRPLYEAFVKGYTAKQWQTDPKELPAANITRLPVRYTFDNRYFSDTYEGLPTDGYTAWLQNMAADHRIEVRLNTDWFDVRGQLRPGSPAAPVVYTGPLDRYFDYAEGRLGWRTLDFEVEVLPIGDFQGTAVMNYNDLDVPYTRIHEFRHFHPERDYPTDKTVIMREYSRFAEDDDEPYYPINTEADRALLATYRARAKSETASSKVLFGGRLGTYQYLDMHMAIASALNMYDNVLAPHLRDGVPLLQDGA
GDH-TPI counter-1: inhibits GDH-TPI coupling enzymes, artifact for Mtb FBA screen | 360,000 compounds, 1.2% hits | GDH-TPI coupled enzyme counterscreen, NADH absorbance | AID 588335 | inhibition, % at 4.8 µM; in the data active means inhibition above about 30%;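 further: 0% = DMSO wells and 100% = wells lacking the enzyme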
Vc quorum ag: inducers of Vibrio cholerae quorum light production without autoinducers; V. cholerae BH1578 lux reporter, luminescence, 6 h; activation, % at 18.7 µM; 350,000 compounds, 0.16% hits; AID 588436; in the data active means activation mostly above about 9.7%, no sharp cut-off
RecA splice inh: Mtb RecA intein splicing inhibition | AID 2221 | 290,000 compounds, 0.75% hits | inhibition, % (concentration not given with the values) | P9WHJ3 | cell-free RecA intein splicing, fluorescence; in the data active means inhibition above about 30%;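 further: 0% = vehicle wells and 100% = reference inhibitor control wells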
Mtb FBA inh conf: Mtb FBA inhibition, confirmed; shares compounds with Mtb FBA inh; purified M. tuberculosis FBA, fluorescence read-out; inhibition, % at 1 µM; 5,600 compounds, 78% hits; AID 651616;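 further: 0% = vehicle wells and 100% = reference inhibitor wells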
GDH-TPI counter-2: inhibits GDH-TPI coupling enzymes, flagging Mtb FBA hits; inhibition, % at 1 µM; GDH-TPI coupled enzyme counterscreen, fluorescence; AID 652141; 5,600 compounds, 81% hits; shares compounds with Mtb FBA inh; in the data active means inhibition above about 10%
GDH-TPI dose: GDH-TPI dose response counter-screen for Mtb FBA; shares compounds with Mtb FBA inh; GDH-TPI coupled enzyme assay, fluorescence, artifact counterscreen; IC50, µM; 170 compounds, 79% hits; AID 652145; call rule not given here
* hit, by the source's call; i = inactive; · = no result shown; + = active, no number. A selection: hits, their analogues and other compounds. The true share with any hit is near 4.1%. Unless noted, no stated cut-off is given here; in the data, active means inhibition above about 27%; inactive means the rest.

SMILES	Mtb FBA inh	Rv3671c protease	UGM FP inh	GDH-TPI counter-1	Vc quorum ag	RecA splice inh	Mtb FBA inh conf	GDH-TPI counter-2	others
CCn1c(C(C)NC(=O)c2ccc(Cl)cc2)n[nH]c1=S (stereo unspecified)	40*	4	1	-3	3	2	107*	86*
CC1CCC(NC(=O)C2CCN(C(=O)Nc3ccccc3)CC2)CC1 (stereo unspecified)	8	3	-1	9	-2	·	·	·
O=C(c1ccoc1)N1CCN(c2cc(-c3ccccc3)nc3cc(-c4ccccc4)nn23)CC1	39*	·	·	5	i	·	64*	60*
CCCOc1ccc2c3c(c(=O)oc2c1)CCCC3	60*	-8	2	3	3	3	97*	76*
C=C(C)Cn1c(N2CCCC2)nc2c1c(=O)n(C)c(=O)n2C	33*	7	0	3	0	1	157*	109*
Cc1nc(CS(=O)(=O)c2ccc(Cl)cc2)cc(Sc2ccccc2Cl)n1	31*	-10	0	3	2	4	110*	98*
O=C(CC(=O)c1ccccc1)c1ccccc1	6	·	·	24	-1	·	·	·
CSc1ccc(/C=C/C(=O)OCC(=O)NC(C)C)cc1	58*	10	-1	20	0	13	98*	93*
O=c1nc(-c2ccccc2)c2ccccc2[nH]1	13	-3	4	11	1	·	·	·
CC(=O)Nc1ccc(CN(C)c2c(C)nc3ccc(C(=O)N4CCN(c5ccccc5)CC4)cn23)cc1	0	·	·	8	0	·	·	·
CCn1c(=O)c2cc(C(=O)NCCOC)sc2c2ccccc21	51*	-5	1	21	1	-1	57*	43*
CCN1CCN(C(=O)c2ccc3c(c2)N(Cc2ccccc2F)C(=O)c2ccccc2S3(=O)=O)CC1	1	-4	0	0	0	2	·	·
Cc1ccc(OCC(=O)Nc2c3c(nn2C(C)(C)C)CS(=O)(=O)C3)cc1	-4	-1	1	-14	0	1	·	·
CCOC(=O)c1[nH]c2ccc(OC)cc2c1NC(=O)c1ccc2c(c1)OCO2	-3	-7	-1	6	-2	-1	·	·
CCOc1ccc2oc(-c3ccccc3)c(C(=O)N3CCN(C)CC3)c2c1	71*	1	0	21	6	-3	92*	58*
Cc1ccc2[nH]c3c(c2c1)CN(C(=O)CN1CC(C)OC(C)C1)CC3 (stereo unspecified)	1	4	-2	-3	i	·	·	·
CCn1cc(-c2ccnc3cc(C(=O)O)nn23)c(C)n1	84*	3	0	12	0	-12	76*	58*
Cc1nc(NC(=O)CN2CC(C)OC(C)C2)sc1C(=O)N(C)C (stereo unspecified)	0	-5	-2	10	i	1	·	·
Cc1cc(N2CCN(C)CC2)n2cc(-c3ccc(F)cc3)nc2n1	69*	4	3	17	0	0	41*	37*
CCN(CC)CCCNC(=O)c1ccc2c(SCC(=O)O)c3c(nc2c1)CCC3	·	1	1	·	·	3	·	·
Cc1ccccc1-c1nc(C#N)c(N2CCC(C)CC2)o1	48*	0	-1	12	0	15	51*	46*
CCOC(=O)c1ncn2c1[C@@H]1CCNC1C(=O)c1cc(OC)ccc1-2 (stereo partly specified)	2	3	1	-5	3	·	·	·
COc1ccc2[nH]c(C(=O)NCc3ccccc3)cc2c1	56*	-9	3	11	0	0	64*	46*
CCOC(=O)C1CCCN(C(=O)CCC(=O)Nc2ccc3nc(N4CCOCC4)cc(C)c3c2)C1 (stereo unspecified)	67*	-14	1	12	0	-4	89*	69*
c1coc(C2Nc3ccccc3-c3nc4ccccc4n32)c1 (stereo unspecified)	101*	-31	2	-2	2	-1	153*	120*
SMILES	Mtb FBA inh	Rv3671c protease	UGM FP inh	GDH-TPI counter-1	Vc quorum ag	RecA splice inh	Mtb FBA inh conf	GDH-TPI counter-2	others
CCC(C)(C)C(=O)Nc1ncc(S(=O)(=O)c2ccc([N+](=O)[O-])cc2)s1	76*	2	3	-3	6	0	4	-1
C[C@H]1CN([C@@H](C)CO)C(=O)CCCn2cc(nn2)CO[C@@H]1CN(C)S(=O)(=O)c1cccc(F)c1	1	·	·	6	1	·	·	·
C=CCOC(=O)COc1cc(C)cc2oc(=O)c3c(c12)CCC3	57*	-1	2	17	i	2	+	170*
CNc1ccc2ncc(-c3ccc(OC)c(OC)c3)n2n1	44*	·	·	17	i	·	11	7
Cc1ccc2nc(-c3ccc(-c4cccc(Cl)c4)cc3)c(NCc3ccccc3)n2c1	29*	0	2	36*	-1	-8	12	9	GDH-TPI dose=1.5*
Cc1cccc(OCC(=O)O/N=C(\N)c2ccncc2)c1	1	6	4	-2	0	0	·	·
CCOC(=O)c1c(S(=O)(=O)NCC(=O)Nc2cccc(F)c2)c(C)n(C)c1C	1	-1	0	3	i	0	·	·
Cc1cccc(OCC(=O)NNC(=O)c2ccccc2OCc2c(C)noc2C)c1	0	-1	0	4	0	·	·	·
COc1cccc(/C=C/c2nc(S(=O)(=O)c3ccccc3)c(N3CCC(C(N)=O)CC3)o2)c1	38*	·	·	31*	-1	·	22	8	GDH-TPI dose=1.3*
CCc1ccc(NC(=O)CCn2nc(C)c(S(=O)(=O)N3CCCCC3)c2C)cc1	-1	8	-4	-2	-1	1	·	·
Cc1cc(/C=C2/C(=O)NC(=O)N(C)C2=O)c(C)n1-c1ccccc1	-2	-1	1	4	0	-5	·	·
CCCCn1c(O)c2n(c1=O)Cc1ccccc1N=C2c1ccccc1	2	·	·	·	·	·	·	·
COc1cc(-c2nc3ccc(C)cn3c2NCc2ccccc2)ccc1-c1cccc(Cl)c1	40*	6	0	9	i	·	8	-2
COc1ccc(NS(=O)(=O)c2ccc(O)c(C(=O)OCC(=O)NC(C)C3CC4CCC3C4)c2)cc1 (stereo unspecified)	1	-2	-1	16	0	4	·	·
COc1ccc(-c2nc3ncccn3c2Br)cc1	49*	-1	-3	14	0	-4	+	186*
COc1cc(C(C(=O)NC2CCCCC2)N(C(=O)c2cnccn2)c2ccccc2)cc(OC)c1OC (stereo unspecified)	3	·	·	7	0	3	·	·
CN(C)C(=O)c1ccc(Cc2cn(C)c3ccccc23)nc1	2	·	·	10	i	·	·	·
